Statin myotox sup – suppressors of statin myotoxicity in C2C12 myotubes, primary screen, cell-based, single point, plate reader | C2C12 myotubes + simvastatin, ATP luminescence, 48 h; scaled: DMSO 0, geranylgeraniol control 100 | 0.78% of 330,000 active | rescue of ATP level, % at 7.49 µM;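 active means mean ATP rescue above about 67%, or every replicate alone reaching that limit, limit read from the data, passing the limit was not always enough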;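 further: myotubes were challenged with 10 µM simvastatin during compound exposure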
PglD DTNB – C. jejuni PglD acetyltransferase inhibitors, primary screen, biochemical, DTNB colorimetric, single point; UDP-N-acetylbacillosamine N-acetyltransferase PglD (Campylobacter jejuni); 0.098% of 360,000 active; inhibition, % at 12.5 µM; purified PglD enzyme, DTNB colorimetric CoA detection; AID 602405, 2012; in the data active means inhibition above about 16%, passing the limit was not always enough
F508del corr – F508del CFTR correction, initial screen, CFBE line, single point; CFBE cells, YFP halide quenching; stimulated with forskolin plus potentiator P3; % fluorescence drop versus neutral controls; activity (quench increase), % at 7.58 µM; 0.36% of 350,000 active; AID 720511, 2013;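 active means mean added fluorescence quench of at least 8% versus neutral control, with both replicates also reaching 8%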;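 further: cells transiently co-express mutant CFTR-F508del with the halide-sensitive YFP; corrector assay measuring rescue of mutant channel to the surface after 24 h compound exposure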
ARNT TACC3 PPI – disruptors of ARNT/TACC3 protein interaction, primary screen, biochemical, AlphaScreen, single concentration; 0.66% of 390,000 active; AlphaScreen His-ARNT PAS-B/GST-TACC3 binding, luminescence; TACC3 fragment carries E629A point mutation; Transforming acidic coiled-coil-containing protein 3 (Homo sapiens), Q9Y6A5; AID 623870, 2012; inhibition, % at 9.99 µM;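 active means mean inhibition of replicates at least 50% and at least half of replicates each reaching 50%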;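 further: 0% = complete ARNT plus TACC3 wells and 100% = ARNT alone without TACC3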
* hit, by the source's call; . = no result given; + = active, no number. Rows were chosen to be rich in hits. Some 1.4% of all compounds tested hit in one or more screens of this group.

SMILES | Statin myotox sup | PglD DTNB | F508del corr | ARNT TACC3 PPI
O=C(Nc1ccccc1F)N1C[C@H]2[C@@H](c3ccccc31)[C@@H](CO)N2C(=O)c1ccccn1 | -16 | 6 | 9.7* | 2
CC(=O)Oc1ccccc1/C=C/c1nc2ccccc2c(=O)o1 | 18 | 4 | 0 | 0
CN(C)C(=O)[C@@H]1[C@@H](CO)[C@@H]2Cn3c(ccc(-c4cccc(F)c4)c3=O)[C@@H]2N1C(=O)c1ccccn1 | -22 | . | -3 | .
C[C@@H]1CN([C@H](C)CO)C(=O)c2ccccc2-c2ccccc2CO[C@@H]1CN(C)C(=O)CCN(C)C | -23 | 3 | -2 | 34
O=C(c1cccc(F)c1)N1CC[C@@H]2[C@H](CO)Nc3ccc(-c4ccccc4F)cc3[C@@H]21 | 3 | 3 | 11* | 6
C#Cc1ccc(CN2CCCC(C(=O)Nc3ccccc3Oc3cccnc3)C2)cc1 (configuration not stated) | 91* | 3 | -2 | 5
O=C1CCC(C(=O)OCC(=O)C23CC4CC(CC(C4)C2)C3)N1 (configuration not stated) | 90* | 6 | . | -4
C[C@H](CO)N1C[C@H](C)[C@H](CN(C)C)Oc2cc(C#CC3(O)CCCC3)ccc2S1(=O)=O | 1 | 0 | 2 | 2
COc1ccccc1Nc1nc(NCCO)nc(N2CCCC2)n1 | -4 | 0 | -1 | +
C/C=C/c1ccccc1[C@H]1[C@H](C#N)N(c2nc(CC)cs2)[C@H]1CO | . | . | 1 | .
C[C@H]1CN([C@@H](C)CO)C(=O)Cc2cc(NS(=O)(=O)c3cn(C)cn3)ccc2O[C@H]1CN(C)Cc1ccc(C(=O)Nc2ccccc2N)cc1 | . | . | 0 | .
O=C(N1CCCCCC1)N1CCN(S(=O)(=O)N2CCCCC2)CC1 | 101* | . | . | -3
C[C@H]1CN([C@@H](C)CO)S(=O)(=O)c2ccc(C#CC3CCCC3)cc2O[C@@H]1CN(C)Cc1cncnc1 | -35 | . | 1 | .
C[C@@H]1CN([C@H](C)CO)C(=O)c2cc(NC(=O)Nc3cccc4ccccc34)ccc2O[C@@H](C)CCCCO[C@H]1CN(C)S(=O)(=O)c1ccccc1 | . | 6 | 0 | -27
Cc1ccc(COc2ccccc2-c2cc(C(=O)N/N=C/c3cccnc3)[nH]n2)cc1 | . | . | 9.7* | 1
C[C@@H]1CN([C@H](C)CO)C(=O)Cc2cc(NC(=O)Cc3cn(C)c4ccccc34)ccc2O[C@H]1CN(C)Cc1ccc(-c2ccccc2)cc1 | 93* | . | 3 | .
O=C(CCN1CCN(C(c2ccccc2)c2ccccc2)CC1)N/N=C/c1ccc(O)cc1O | . | . | 1 | 45*
C[C@@H]1CN([C@@H](C)CO)C(=O)c2cc(NS(=O)(=O)c3ccccc3)ccc2O[C@H]1CN(C)C(=O)Nc1ccc(F)cc1 | -38 | 0 | -1 | -11
CCCNC(=O)Nc1ccc2c(c1)OC[C@H](C)N(CCC(F)(F)F)C[C@@H](C)[C@H](OC)CN(C)C2=O | -4 | 0 | -2 | 0
COCCCNC(=S)N/N=C/c1ccc(O)cc1 | 2 | -2 | -1 | .
O=C(CCN1CCCCC1)N1CCc2c([nH]c3ccccc23)C1c1cccnc1 (configuration not stated) | . | . | 8.9* | -1
CCN(CC)c1ccc(C(=O)NNC(=O)CCNC(=O)c2ccccc2)cc1 | 1 | -7 | -1 | 3
Cc1cc(NC(=O)c2ccc(S(=O)(=O)N(C)CC3CCCO3)cc2)no1 (configuration not stated) | . | . | . | 2
Cc1ccc(N2CC(C(=O)NC3=NCCS3)CC2=O)cc1C (configuration not stated) | 13 | -5 | . | -1
C[C@H]1C=C(C(=O)N2CCN(Cc3ccccc3)CC2)O[C@@H](OCc2ccc(CO)cc2)C1 | . | 3 | -2 | -2
SMILES | Statin myotox sup | PglD DTNB | F508del corr | ARNT TACC3 PPI
CCCN(C)C[C@@H]1Oc2cc(-c3cncnc3)ccc2S(=O)(=O)N([C@@H](C)CO)C[C@@H]1C | -2 | 16* | 1 | .
COC(=O)CNc1c(-c2ccccn2)nc2ccc(Br)cn12 | -2 | -4 | . | 62*
COCCOc1cc(-n2ccnc2SC)c(Cl)cc1Cl | 92* | 4 | . | 0
CCOC(=O)CNc1c(-c2ccc(O)cc2)nc2ccc(Cl)cn12 | 0 | -4 | . | 13
COc1ccc(OC)c(-c2cc(-c3cccnc3)nc(N)c2C#N)c1 | . | -7 | 9.0* | -2
C[C@@H]1CCCCO[C@H](CN(C)C(=O)C2CCCCC2)[C@H](C)CN([C@@H](C)CO)C(=O)c2cc(NS(=O)(=O)c3ccc(F)cc3)ccc2O1 | . | -1 | 0 | -7
CCc1c(C)nc2ncnn2c1Nc1ccc(C)cc1 | 4 | 0 | 2 | -3
COc1cc(/C=C2/SC(=S)N(Cc3ccccc3)C2=O)ccc1OCC(=O)O | -6 | -7 | 3 | 25
O=C(NCC(c1ccco1)N1CCCC1)c1ccc(Cl)cc1 (configuration not stated) | 92* | -6 | . | -4
Cc1cccc(NC(=O)CSc2cccc3cccnc23)c1 | 9 | 0 | -1 | 57*
COc1ccc2c3c(n(C)c2c1)[C@@H](CO)N(C(=O)c1ccccn1)CC31CN(C(=O)c2ccccn2)C1 | . | . | 2 | .
C[C@@H]1CN([C@H](C)CO)C(=O)c2cc(NC(=O)Cc3ccccc3)ccc2O[C@@H]1CN(C)S(C)(=O)=O | -6 | 2 | 8.0* | -1
Cc1noc(C)c1S(=O)(=O)Nc1ccc2c(c1)C(=O)N([C@@H](C)CO)C[C@H](C)[C@@H](CN(C)S(C)(=O)=O)O2 | . | -9 | -1 | -1
CN1C[C@H](O)COC[C@H]2O[C@@H](CC(=O)N3CCN(c4ccccc4)CC3)CC[C@@H]21 | 10 | 11 | 2 | -1
O=C(NC1CCC1)[C@H]1[C@H](CO)[C@H]2Cn3c(ccc(-c4ccc(F)cc4)c3=O)[C@@H]1N2Cc1cocn1 | . | . | 0 | .
CCOC(=O)N1CCN(C2CC(=O)N(c3ccc(Oc4ccccc4)cc3)C2=O)CC1 (configuration not stated) | 126* | 6 | . | -6
O=C(NCc1ccccc1)C(c1ccc(-c2ccccc2)cc1)n1c(=O)c(-c2cc3ccccc3[nH]2)nc2ccccc21 (configuration not stated) | . | . | 10* | .
O=C(C[C@H]1CC[C@@H]2[C@H](COC[C@H](O)CN2Cc2cc(F)cc(F)c2)O1)NC1CCC1 | 16 | 4 | -1 | -3
CCN(CC)C(=O)c1cccc(-c2csc(C(O)c3ccco3)n2)c1 (configuration not stated) | 8 | 0 | -2 | .
CCOC(=O)Cn1c(=O)c2c(nc3n2CCN3Cc2ccccc2)n(C)c1=O | 134* | 0 | . | -2
COCc1cc(=O)[nH]c(Nc2nc3ccc(C)cc3o2)n1 | . | . | . | 56*
C[C@@H]1CN([C@@H](C)CO)C(=O)Cc2cc(N(C)C)ccc2O[C@H]1CN(C)Cc1ccc(C(F)(F)F)cc1 | 97* | 2 | -2 | 24
Cc1ccc(S(=O)(=O)Nc2ccc3c(c2)C(=O)N([C@@H](C)CO)C[C@H](C)[C@@H](CN(C)S(=O)(=O)c2ccc(C)cc2)OCCCC[C@@H](C)O3)cc1 | . | -2 | 2 | -2
C[C@H]1CN([C@@H](C)CO)C(=O)CCCn2nncc2CO[C@@H]1CN(C)C(=O)Nc1ccc(C(F)(F)F)cc1 | -23 | 5 | -1 | -4
